# Results reported in PubChem BioAssay AID1159580 (chemical genetic matrix, 2015).
# Hit rate of the full screen: of about 5,500 compounds, about 2,000 (36%) were called active. About 18% were inconclusive and are not listed. The list shows a part of the results. Unmarked numbers belong to inactive results. No stated cut-off is given here; in the data, active means normalized growth mostly below about 0.91 (no sharp cut-off); inconclusive means no clear call, values can overlap the other calls; inactive means mostly above about 0.92.
# Experiment: chemical genetic growth profiling, strain panel (AID 1159580);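 further: tested at 20 µM; growth read once vehicle control cultures reached saturation at 30 °C; 1 = growth at the plate median or of vehicle wells; lower values mean less growth of the strain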
# Settings: growth OD
compound,measurement,setting,value
CC1(C)C2CC[C@]3(C)C(C(=O)C=C4[C@H]5C[C@@](C)(C(=O)O)CC[C@]5(C)CC[C@]43C)[C@@]2(C)CC[C@@H]1O (some centres not stated),normalized growth,"S. cerevisiae deletion strains, locus YJR075W, strain HOC1, active compounds read low",1.05
same,normalized growth,"S. cerevisiae deletion strains, locus YKL009W, strain mrt4, active compounds read low",0.921
same,normalized growth,"S. cerevisiae deletion strains, locus YKL068W, active compounds read low",1.02
same,normalized growth,"S. cerevisiae deletion strains, locus YKL085W, strain MDH1 (second series), active compounds read low",1.02
same,normalized growth,"S. cerevisiae deletion strains, locus YKL085W, strain MDH1, active compounds read low",1.02
same,normalized growth,"S. cerevisiae deletion strains, locus YKL160W, strain elf1, active compounds read low",0.95
same,normalized growth,"S. cerevisiae deletion strains, locus YKL190W, strain CNB1, active compounds read low",1.04
same,normalized growth,"S. cerevisiae deletion strains, locus YKR001C, strain vps1, active compounds read low",0.996
same,normalized growth,"S. cerevisiae deletion strains, locus YKR026C, strain gcn3, active compounds read low",1.03
same,normalized growth,"S. cerevisiae deletion strains, locus YKR091W, strain srl3, active compounds read low",1.01
same,normalized growth,"S. cerevisiae deletion strains, locus YLL001W, strain dnm1, active compounds read low",0.867 (active)
same,normalized growth,"S. cerevisiae deletion strains, locus YLL026W, active compounds read low",0.979
same,normalized growth,"S. cerevisiae deletion strains, locus YLL041C, strain sdh2, active compounds read low",1.01
same,normalized growth,"S. cerevisiae deletion strains, locus YLR027C, strain aat2, active compounds read low",0.899 (active)
same,normalized growth,"S. cerevisiae deletion strains, locus YLR039C, strain RIC1, active compounds read low",1.1
same,normalized growth,"S. cerevisiae deletion strains, locus YLR058C, strain SHM2, active compounds read low",1.03
same,normalized growth,"S. cerevisiae deletion strains, locus YLR102C, strain apc9, active compounds read low",1.01
same,normalized growth,"S. cerevisiae deletion strains, locus YLR113W, strain HOG1, active compounds read low",1.01
same,normalized growth,"S. cerevisiae deletion strains, locus YLR221C, strain rsa3, active compounds read low",0.917
same,normalized growth,"S. cerevisiae deletion strains, locus YLR258W, strain gsy2, active compounds read low",0.953
same,normalized growth,"S. cerevisiae deletion strains, locus YLR262C, strain YPT6 (second series), active compounds read low",0.702 (active)
same,normalized growth,"S. cerevisiae deletion strains, locus YLR262C, strain YPT6, active compounds read low",1.04
same,normalized growth,"S. cerevisiae deletion strains, locus YLR268W, strain sec22, active compounds read low",0.944
same,normalized growth,"S. cerevisiae deletion strains, locus YLR320W, strain mms22, active compounds read low",0.871 (active)
same,normalized growth,"S. cerevisiae deletion strains, locus YLR330W, strain CHS5, active compounds read low",1.04
same,normalized growth,"S. cerevisiae deletion strains, locus YLR342W, strain FKS1 (second series), active compounds read low",1.03
same,normalized growth,"S. cerevisiae deletion strains, locus YLR342W, strain FKS1, active compounds read low",1.01
same,normalized growth,"S. cerevisiae deletion strains, locus YLR357W, strain rsc2, active compounds read low",1.05
same,normalized growth,"S. cerevisiae deletion strains, locus YLR370C, strain arc18, active compounds read low",1.01
same,normalized growth,"S. cerevisiae deletion strains, locus YLR371W, strain rom2, active compounds read low",1
same,normalized growth,"S. cerevisiae deletion strains, locus YLR384C, strain iki3, active compounds read low",1.02
same,normalized growth,"S. cerevisiae deletion strains, locus YLR418C, strain cdc73, active compounds read low",1.03
same,normalized growth,"S. cerevisiae deletion strains, locus YML016C, strain PPZ1, active compounds read low",1.05
same,normalized growth,"S. cerevisiae deletion strains, locus YML032C, strain rad52, active compounds read low",0.991
same,normalized growth,"S. cerevisiae deletion strains, locus YML120C, strain ndi1, active compounds read low",0.993
same,normalized growth,"S. cerevisiae deletion strains, locus YML124C, strain tub3, active compounds read low",1.02
same,normalized growth,"S. cerevisiae deletion strains, locus YMR058W, strain fet3, active compounds read low",0.984
same,normalized growth,"S. cerevisiae deletion strains, locus YMR078C, strain ctf18, active compounds read low",1.01
same,normalized growth,"S. cerevisiae deletion strains, locus YMR125W, strain sto1, active compounds read low",1.02
same,normalized growth,"S. cerevisiae deletion strains, locus YMR129W, active compounds read low",1.01
same,normalized growth,"S. cerevisiae deletion strains, locus YMR205C, strain PFK2, active compounds read low",0.843 (active)
same,normalized growth,"S. cerevisiae deletion strains, locus YMR223W, strain ubp8, active compounds read low",0.994
same,normalized growth,"S. cerevisiae deletion strains, locus YMR231W, strain pep5, active compounds read low",0.984
same,normalized growth,"S. cerevisiae deletion strains, locus YMR263W, strain SAP30, active compounds read low",1.03
same,normalized growth,"S. cerevisiae deletion strains, locus YMR307W, strain GAS1, active compounds read low",1.02
same,normalized growth,"S. cerevisiae deletion strains, locus YNL067W, strain RPL9B, active compounds read low",0.98
same,normalized growth,"S. cerevisiae deletion strains, locus YNL071W, strain lat1, active compounds read low",0.603 (active)
same,normalized growth,"S. cerevisiae deletion strains, locus YNL128W, strain TEP1, active compounds read low",1.04
same,normalized growth,"S. cerevisiae deletion strains, locus YNL153C, strain GIM3, active compounds read low",0.982
same,normalized growth,"S. cerevisiae deletion strains, locus YNL183C, strain NPR1, active compounds read low",0.946
same,normalized growth,"S. cerevisiae deletion strains, locus YNL209W, strain ssb2, active compounds read low",0.971
same,normalized growth,"S. cerevisiae deletion strains, locus YNL233W, strain BNI4, active compounds read low",1.03
same,normalized growth,"S. cerevisiae deletion strains, locus YNL248C, strain rpa49, active compounds read low",0.926
same,normalized growth,"S. cerevisiae deletion strains, locus YNL250W, strain rad50, active compounds read low",1.01
same,normalized growth,"S. cerevisiae deletion strains, locus YNL271C, strain bni1, active compounds read low",1.01
same,normalized growth,"S. cerevisiae deletion strains, locus YNL298W, strain CLA4, active compounds read low",0.965
same,normalized growth,"S. cerevisiae deletion strains, locus YNL307C, strain MCK1, active compounds read low",1.02
same,normalized growth,"S. cerevisiae deletion strains, locus YNL322C, strain KRE1 (second series), active compounds read low",1.01
same,normalized growth,"S. cerevisiae deletion strains, locus YNL322C, strain KRE1, active compounds read low",1.05
same,normalized growth,"S. cerevisiae deletion strains, locus YNR049C, strain mso1, active compounds read low",1.01
same,normalized growth,"S. cerevisiae deletion strains, locus YNR052C, strain pop2, active compounds read low",0.999
same,normalized growth,"S. cerevisiae deletion strains, locus YOL006C, strain TOP1, active compounds read low",1.09
same,normalized growth,"S. cerevisiae deletion strains, locus YOL012C, strain htz1",1.33
same,normalized growth,"S. cerevisiae deletion strains, locus YOL147C, strain pex11, active compounds read low",1.02
same,normalized growth,"S. cerevisiae deletion strains, locus YOR001W, strain rrp6, active compounds read low",1.01
same,normalized growth,"S. cerevisiae deletion strains, locus YOR061W, strain CKA2, active compounds read low",1.04
same,normalized growth,"S. cerevisiae deletion strains, locus YOR069W, strain VPS5, active compounds read low",1.04
same,normalized growth,"S. cerevisiae deletion strains, locus YOR070C, strain gyp1, active compounds read low",0.905 (active)
same,normalized growth,"S. cerevisiae deletion strains, locus YOR080W, strain dia2, active compounds read low",1.02
same,normalized growth,"S. cerevisiae deletion strains, locus YOR083W, strain WHI5, active compounds read low",0.915
same,normalized growth,"S. cerevisiae deletion strains, locus YOR106W, strain vam3, active compounds read low",0.76 (active)
same,normalized growth,"S. cerevisiae deletion strains, locus YOR136W, strain idh2, active compounds read low",1.01
same,normalized growth,"S. cerevisiae deletion strains, locus YOR144C, strain elg1, active compounds read low",1.02
same,normalized growth,"S. cerevisiae deletion strains, locus YOR184W, strain ser1, active compounds read low",0.898
same,normalized growth,"S. cerevisiae deletion strains, locus YOR231W, strain MKK1, active compounds read low",1
same,normalized growth,"S. cerevisiae deletion strains, locus YOR265W, strain rbl2, active compounds read low",0.995
same,normalized growth,"S. cerevisiae deletion strains, locus YOR270C, strain vph1, active compounds read low",0.638 (active)
same,normalized growth,"S. cerevisiae deletion strains, locus YOR290C, strain snf2, active compounds read low",0.944
same,normalized growth,"S. cerevisiae deletion strains, locus YOR316C, strain cot1, active compounds read low",1.01
same,normalized growth,"S. cerevisiae deletion strains, locus YPL051W, strain arl3, active compounds read low",0.892 (active)
same,normalized growth,"S. cerevisiae deletion strains, locus YPL055C, strain LGE1, active compounds read low",1.05
same,normalized growth,"S. cerevisiae deletion strains, locus YPL078C, strain atp4, active compounds read low",0.869 (active)
same,normalized growth,"S. cerevisiae deletion strains, locus YPL106C, strain sse1, active compounds read low",1.17 [resistant] (active)
same,normalized growth,"S. cerevisiae deletion strains, locus YPL240C, strain hsp82, active compounds read low",0.97
same,normalized growth,"S. cerevisiae deletion strains, locus YPL241C, strain CIN2, active compounds read low",1.05
same,normalized growth,"S. cerevisiae deletion strains, locus YPL256C, strain CLN2, active compounds read low",1.03
same,normalized growth,"S. cerevisiae deletion strains, locus YPR119W, strain clb2, active compounds read low",1.02
same,normalized growth,"S. cerevisiae deletion strains, locus YPR141C, strain kar3, active compounds read low",1.02
same,normalized growth,"S. cerevisiae deletion strains, locus YPR163C, strain tif3, active compounds read low",1.02
same,normalized growth,"S. cerevisiae deletion strains, locus YPR167C, strain met16, active compounds read low",1.02
same,normalized growth,"S. cerevisiae deletion strains, strain wtn01, active compounds read low",0.976
same,normalized growth,"S. cerevisiae strains, strain wild type, active compounds read low",1.02
